35 compounds from PubChem BioAssay (NCATS) can be followed below.

Each structure is given as a SMILES string. Several values for one entry are separate records, joined by “and”; a condition that tells them apart may be missing. Equal values may be shown once. Results filed as inconclusive are left out. Where a structure was tested more than once in an assay, its records may differ in their call. Activity calls are given as the source filed them. Calls follow the shape of the dose curve; as a rule, active = well fitted curve in the direction sought with a large enough effect; inconclusive = small, poorly fitted or top-dose-only effect, or another doubt; inactive = no such curve, though single readings can be large; an effect the other way counts as inactive or inconclusive.

Sequence of Tyrosine-protein kinase Yes (Homo sapiens) (P07947 whole entry, looked up): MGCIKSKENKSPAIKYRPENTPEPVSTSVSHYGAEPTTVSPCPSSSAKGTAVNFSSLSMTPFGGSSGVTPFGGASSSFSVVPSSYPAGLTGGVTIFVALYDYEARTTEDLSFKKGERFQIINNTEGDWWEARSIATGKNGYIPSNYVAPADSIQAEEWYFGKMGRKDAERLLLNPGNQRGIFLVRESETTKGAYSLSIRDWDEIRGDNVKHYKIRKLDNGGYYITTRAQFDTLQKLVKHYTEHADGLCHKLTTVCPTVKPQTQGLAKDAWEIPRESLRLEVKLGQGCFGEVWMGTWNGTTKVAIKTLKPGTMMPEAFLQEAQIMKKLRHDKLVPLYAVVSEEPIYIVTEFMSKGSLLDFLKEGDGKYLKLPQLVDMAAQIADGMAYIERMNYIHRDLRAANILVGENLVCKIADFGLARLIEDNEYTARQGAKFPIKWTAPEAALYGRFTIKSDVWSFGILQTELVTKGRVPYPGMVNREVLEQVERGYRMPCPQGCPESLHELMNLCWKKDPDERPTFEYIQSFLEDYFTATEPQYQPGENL
Sequence of Peroxisome proliferator-activated receptor alpha (Homo sapiens) (Q07869 whole entry, looked up): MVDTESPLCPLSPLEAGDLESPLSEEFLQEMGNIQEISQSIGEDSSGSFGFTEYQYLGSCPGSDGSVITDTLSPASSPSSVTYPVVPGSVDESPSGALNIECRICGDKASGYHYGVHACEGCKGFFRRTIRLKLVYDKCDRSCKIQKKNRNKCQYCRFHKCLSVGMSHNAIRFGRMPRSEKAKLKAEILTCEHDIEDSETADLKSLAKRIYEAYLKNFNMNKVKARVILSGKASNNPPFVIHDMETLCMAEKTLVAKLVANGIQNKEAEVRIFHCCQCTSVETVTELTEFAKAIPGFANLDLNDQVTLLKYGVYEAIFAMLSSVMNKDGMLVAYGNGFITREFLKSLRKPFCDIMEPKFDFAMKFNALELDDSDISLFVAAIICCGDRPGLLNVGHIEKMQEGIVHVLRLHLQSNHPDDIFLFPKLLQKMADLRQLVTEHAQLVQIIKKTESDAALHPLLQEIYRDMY
Sequence of Nuclear receptor ROR-gamma (Homo sapiens) (P51449 whole entry, looked up): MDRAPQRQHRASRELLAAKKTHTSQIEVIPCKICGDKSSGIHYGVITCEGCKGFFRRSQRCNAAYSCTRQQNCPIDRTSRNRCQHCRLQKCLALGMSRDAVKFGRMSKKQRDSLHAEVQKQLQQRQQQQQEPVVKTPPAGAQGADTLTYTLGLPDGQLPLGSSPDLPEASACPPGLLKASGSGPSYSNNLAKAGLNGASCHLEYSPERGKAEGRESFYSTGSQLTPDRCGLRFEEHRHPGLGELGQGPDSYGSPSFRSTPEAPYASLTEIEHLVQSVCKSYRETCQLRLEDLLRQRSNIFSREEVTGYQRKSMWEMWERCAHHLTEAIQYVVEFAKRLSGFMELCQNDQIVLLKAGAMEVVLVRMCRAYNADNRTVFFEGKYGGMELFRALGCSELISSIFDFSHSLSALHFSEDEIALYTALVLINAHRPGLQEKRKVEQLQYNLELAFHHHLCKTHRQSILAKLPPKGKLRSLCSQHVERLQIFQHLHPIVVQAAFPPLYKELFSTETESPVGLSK

System in the first experiment: not listed separately
Description: qHTS assay for environmental chemicals that activate the Aryl hydrocarbon Receptor (AhR) signaling pathway (AID 651777). Also: % of control where 0% means no effect; nearly all actives have a fitted effect of over 15% in size. Conditions: 1A2-DRE human hepatoma cells, luciferase, 24 h; activation: stronger effect = higher value. In outline: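 Reporter gene assay: hepatoma cells with DRE/CYP1A2-luciferase, 24 hr compound incubation at 37 C, 5% CO2, luminescence after One-Glo (30 min, RT).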
Background: qHTS replaces the single test concentration by a dilution series.
For the compound `OCCOc1ccccc1`, the activation was -1.68% (inactive) and 1.95% (inactive) and 8.55% (inactive). On the same count and under the same terms, for `CCCC(C)(COC(N)=O)COC(=O)NC(C)C` (centres undefined) the value was 0.419% (inactive) and -1.4% (inactive); for `O=c1[nH]c2ccccc2n1C1CCN(CCCC(c2ccc(F)cc2)c2ccc(F)cc2)CC1`, 1.32% (inactive); for `C=C(C)[C@H]1Cc2c(ccc3c2O[C@@H]2COc4cc(OC)c(OC)cc4[C@@H]2C3=O)O1`, 3.42% (inactive). With `CNCC(O)c1ccc(O)cc1` (centres undefined), the activation is -0.394% (inactive).

Regarding `C[C@@H]1O[C@@H](O[C@H]2C[C@@H](O)[C@]3(CO)[C@H]4[C@H](O)C[C@]5(C)[C@@H](C6=CC(=O)OC6)CC[C@]5(O)[C@@H]4CC[C@]3(O)C2)[C@H](O)[C@H](O)[C@H]1O`, the activation was 6.71% (inactive).

For `C[C@]12C/C(=C/O)C(=O)C[C@@H]1CC[C@@H]1[C@@H]2CC[C@@]2(C)[C@H]1CC[C@]2(C)O`, the activation was 1.36% (inactive) and 0.159% (inactive).

On to `NCC(O)c1ccc(O)cc1` (centres undefined), for which the activation was -0.493% (inactive).

For the next experiment, the target named is Peroxisome proliferator-activated receptor alpha (Homo sapiens) (UniProt Q07869). The experiment is described as follows: qHTS assay for small molecule agonists of the peroxisome proliferator-activated receptor alpha (PPARalpha) signaling pathway (AID 651778). Also: potency is read from the fitted curve at half-maximal effect. As to max response: % of control where 0% means no effect. Particulars: PathHunter PPARalpha complementation, chemiluminescence, 6 h; max response: stronger effect = higher value. The essentials:
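Cells plated at 2,000/well and held overnight at 37 C, 5% CO2, then compound added by pin tool for 6 hr; after PathHunter detection reagent and 60 min at room temperature, chemiluminescence from enzyme complementation was read.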
`Cc1cc(SCc2sc(-c3ccc(C(F)(F)F)c(F)c3)nc2C)ccc1OCC(=O)O`: the Potency was 2 µM (active).

Regarding `Oc1ccc(Cl)cc1Cc1ccccc1`, the max response is 14% (inactive) and 4.54% (inactive). Consider `CC(C)(C)CC(C)(C)c1ccc(O)cc1`, for which the Potency is 25.1 µM (active). For the compound `C[C@H]1O[C@@H](O[C@H]2[C@@H](O)C[C@H](O[C@H]3[C@@H](O)C[C@H](O[C@H]4CC[C@@]5(C)[C@H](CC[C@@H]6[C@@H]5CC[C@]5(C)[C@@H](C7=CC(=O)OC7)CC[C@]65O)C4)O[C@@H]3C)O[C@@H]2C)C[C@H](O)[C@@H]1O`, the max response was -0.744% (inactive). Same read-out and setting: for `Oc1ccccc1-c1ccccc1` the value was -2.25% (inactive) and -0.4% (inactive) and 12.1% (inactive). Turning to `Nc1ccncc1`, the max response is 0.27% (inactive). On the same count and under the same terms, in the case of `Clc1ccc(COC(Cn2ccnc2)c2ccc(Cl)cc2Cl)cc1` (centres undefined) it was -5.88% (inactive). On to `O=c1oc2ccccc2c(O)c1C(CC(O)c1ccc(-c2ccc(Br)cc2)cc1)c1ccccc1` (centres undefined), for which the max response is -1.05% (inactive). Take `CCOP(=S)(OCC)Oc1cc(C)nc(C(C)C)n1`: the max response is -5.15% (inactive) and -1.07% (inactive). Same read-out and setting: for `C[C@]12CCC(=O)C(O)=C1CC[C@@H]1[C@@H]2CC[C@]2(C)C(=O)CC[C@@H]12` the value was -1.14% (inactive); for `c1ccc2c(c1)Nc1ccccc1S2`, -1.15% (inactive) and -1.18% (inactive); for `Oc1cccc2cccnc12`, -5% (inactive) and -2.57% (inactive). On the same count and under the same terms, in the case of `N[C@@H](Cc1ccc(N(CCCl)CCCl)cc1)C(=O)O` it was -0.479% (inactive) and -0.609% (inactive); in that of `OCCOc1ccccc1`, -6.3% (inactive) and -2.04% (inactive) and 0.179% (inactive); in that of `Oc1cc(Cl)ccc1Oc1ccc(Cl)cc1Cl`, 13.1% (inactive). For the compound `CCCC(C)(COC(N)=O)COC(=O)NC(C)C` (centres undefined), the max response was -0.746% (inactive) and -1.22% (inactive). On the same count and under the same terms, for `O=c1[nH]c2ccccc2n1C1CCN(CCCC(c2ccc(F)cc2)c2ccc(F)cc2)CC1` the value was -0.751% (inactive). Same read-out and setting: in the case of `C=C(C)[C@H]1Cc2c(ccc3c2O[C@@H]2COc4cc(OC)c(OC)cc4[C@@H]2C3=O)O1` it was 7.18% (inactive); in that of `CNCC(O)c1ccc(O)cc1` (centres undefined), -4.08% (inactive); in that of `C[C@@H]1O[C@@H](O[C@H]2C[C@@H](O)[C@]3(CO)[C@H]4[C@H](O)C[C@]5(C)[C@@H](C6=CC(=O)OC6)CC[C@]5(O)[C@@H]4CC[C@]3(O)C2)[C@H](O)[C@H](O)[C@H]1O`, -0.456% (inactive).

As to `C[C@]12C/C(=C/O)C(=O)C[C@@H]1CC[C@@H]1[C@@H]2CC[C@@]2(C)[C@H]1CC[C@]2(C)O`, the max response was -0.191% (inactive) and -0.334% (inactive). Take `NCC(O)c1ccc(O)cc1` (centres undefined): the max response was -2.88% (inactive).

A further experiment addresses Nuclear receptor ROR-gamma (Homo sapiens) (UniProt P51449). Description: qHTS assay for small molecule antagonists of the retinoid-related orphan receptor gamma (ROR-gamma) signaling pathway (AID 651802). Also: nearly all actives have a fitted effect of over 60% in size. Also: potency is read from the fitted curve at half-maximal effect.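 As to activity change, negative = inhibition: CHO cells with doxycycline-induced ROR-gamma expression; luciferase reporter luminescence driven by ROR response element; % is scaled to controls: 0 for no effect and ±100 for the full control effect.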 Particulars: ROR-gamma antagonist cell reporter assay; series mostly up to 92.2 µM; activity change, negative = inhibition: at the top concentration. In outline:
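CHO, TET-inducible ROR + RORE-LUC reporter, 1536-well qHTS. Compound pinned, doxycycline added, 16hr 37C/5% CO2. ONE-Glo, 30 min RT, luminescence; signal drop scored as antagonism.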
For `CC(C)C(=O)Nc1ccc([N+](=O)[O-])c(C(F)(F)F)c1`, the Potency was 23.7 µM (active). For `Oc1ccccc1-c1ccccc1`, the “activity change, negative = inhibition” value was -16.7% (inactive). `CCOP(=S)(OCC)Oc1cc(C)nc(C(C)C)n1`: the “activity change, negative = inhibition” value is -9.43% (inactive). With `COc1cc2c(c(OC)c1OC)-c1ccc(OC)c(=O)cc1[C@@H](NC(C)=O)CC2`, the Potency is 335 nM (active) and 119 nM (active). Regarding `c1ccc2c(c1)Nc1ccccc1S2`, the “activity change, negative = inhibition” value is -14.8% (inactive). As for `Oc1cccc2cccnc12`, the Potency entry is “inactive and 3.35 µM (active)”. Turning to `N[C@@H](Cc1ccc(N(CCCl)CCCl)cc1)C(=O)O`, the Potency was 26.6 µM (active).

Take `OCCOc1ccccc1`: the “activity change, negative = inhibition” value was -1.41% (inactive). Same read-out and setting: in the case of `CCCC(C)(COC(N)=O)COC(=O)NC(C)C` (centres undefined) it was 10.4% (inactive); in that of `CNCC(O)c1ccc(O)cc1` (centres undefined), 25.6% (inactive); in that of `NCC(O)c1ccc(O)cc1` (centres undefined), -11.2% (inactive).

The target of another experiment is Tyrosine-protein kinase Yes (Homo sapiens) (UniProt P07947). The experiment is described as follows: qHTS for small molecule inhibitors of Yes1 kinase: Primary Screen (AID 686947). Also: nearly all actives have a fitted effect of over 60% in size. Also: potency is read from the fitted curve at half-maximal effect.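 As to activity change, negative = inhibition: plate controls were DMSO with enzyme for no effect and no-enzyme DMSO wells for full effect.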 Conditions: Yes1 kinase biochemical qHTS inhibition; series mostly up to 76.9 µM; activity change, negative = inhibition: at the top concentration. In outline:
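Yes1 (4 nM) preincubated 20 min with compound, then 60 min room-temperature reaction with 0.1 mM ATP and 0.3 mg/mL poly(E4Y) in pH 7.5 Tris, 10 mM MgCl2. ADP measured by ADP-Glo luminescence, normalised to enzyme/no-enzyme controls.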
In the case of `Cc1cc(SCc2sc(-c3ccc(C(F)(F)F)c(F)c3)nc2C)ccc1OCC(=O)O`, the “activity change, negative = inhibition” value was -6.95% (inactive). Same read-out and setting: for `COC[C@H]1OC(=O)c2coc3c2[C@@]1(C)C1=C(C3=O)C2CCC(=O)[C@@]2(C)C[C@H]1OC(C)=O` (some centres undefined) the value was 0.305% (inactive); for `CCCCC/C=C\C/C=C\C/C=C\C/C=C\CCCC(=O)NC1CC1`, 7.98% (inactive). Turning to `Cn1cc(C2=C(c3cn(C4CCN(Cc5ccccn5)CC4)c4ccccc34)C(=O)NC2=O)c2ccccc21`, the “activity change, negative = inhibition” value was -10.5% (inactive). On the same count and under the same terms, for `CC1=C2C[C@@H]3[C@@H](CC=C4C[C@@H](O)CC[C@@]43C)[C@@H]2CC[C@]12O[C@H]1C[C@H](C)CN[C@H]1[C@H]2C` the value was -1.05% (inactive); for `CN(C)CCN(C)CCc1ccc(Cl)c(Cl)c1`, 11.1% (inactive). On the same count and under the same terms, for `COC1(CS(=O)c2ccccc2)CCN(CCc2c[nH]c3ccc(F)cc23)CC1` (centres undefined) the value was -0.438% (inactive); for `C[C@]12CCC(=O)C(O)=C1CC[C@@H]1[C@@H]2CC[C@]2(C)C(=O)CC[C@@H]12`, 49.3% (inactive). `Cc1sc2c(c1C)C(c1ccc(Cl)cc1)=N[C@@H](CC(=O)OC(C)(C)C)c1nnc(C)n1-2`: the “activity change, negative = inhibition” value was 4.34% (inactive). Still for that read-out and setting: in the case of `Cn1c(CCCC(=O)O)nc2cc(N(CCCl)CCCl)ccc21` it was -9.4% (inactive); in that of `C[C@@H]1[C@@H](CC(C[C@H]2O[C@@H]3O[C@]4(C)CC[C@@H]5[C@H](C)CC[C@@H]([C@H]2C)[C@@]35OO4)C[S+](=O)([O-])c2ccc(COC(=O)N(C)C)cc2)O[C@@H]2O[C@]3(C)CC[C@H]4[C@H](C)CC[C@@H]1[C@@]24OO3` (some centres undefined), -0.0236% (inactive). For the compound `O=c1c(O)c(-c2ccc(O)c(O)c2)oc2cc(O)cc(O)c12`, the Potency is 15.4 µM (active).

As for `C[C@@H]1[C@@H](C(=O)C[C@H]2O[C@@H]3O[C@]4(C)CC[C@@H]5[C@H](C)CC[C@@H]([C@H]2C)[C@@]35OO4)O[C@@H]2O[C@]3(C)CC[C@H]4[C@H](C)CC[C@@H]1[C@@]24OO3`, the “activity change, negative = inhibition” value is -0.401% (inactive).
